Screening results deposited in PubChem BioAssay by National Center for Advancing Translational Sciences (NCATS).
FBPA Giardia inh – Giardia lamblia aldolase inhibition; purified Giardia FBPA; hit rate 0.71% among 290,000; Potency, µM (highest dose often 59.6 µM), most hits filed as inhibitors; further: nearly all actives have a fitted effect of over 55% in size
Target sequence (A8B2U2 whole entry, looked up): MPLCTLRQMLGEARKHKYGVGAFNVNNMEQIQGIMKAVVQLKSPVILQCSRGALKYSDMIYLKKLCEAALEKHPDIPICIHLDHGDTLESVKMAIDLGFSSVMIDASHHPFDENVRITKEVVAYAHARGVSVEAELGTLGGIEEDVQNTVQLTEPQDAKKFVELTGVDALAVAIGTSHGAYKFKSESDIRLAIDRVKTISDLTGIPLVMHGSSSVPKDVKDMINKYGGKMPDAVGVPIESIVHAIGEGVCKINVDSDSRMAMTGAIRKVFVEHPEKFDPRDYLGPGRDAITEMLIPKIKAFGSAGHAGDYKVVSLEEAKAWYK
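40 nM FBPA preincubated 10 min at RT with compound (up to 57.5 uM final), then substrate plus GAPDH/TPI/NAD/arsenate coupling and diaphorase/resazurin added. Fluorescence read after 20 min at RT, 525/598 nm.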
RE007 growth inh – less growth of the S. pombe RE007 Vpr strain; Potency, µM (titrated, usually from 92.2 µM), hits mostly inhibitors; hit rate 0.21% among 360,000; S. pombe RE007 Vpr strain, BacTiter-Glo ATP luminescence, 24 h; active means well fitted falling curve with a large enough effect; inconclusive means small, poorly fitted or top-dose-only effect; inactive means no such curve, though single readings can be large or run the other way; further: nearly all actives have a fitted effect of over 50% in size
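Fission yeast RE007 carrying one integrated HIV-1 vpr copy, seeded at OD 0.01 in PMG+AL medium with 23 nL pinned compound. Grown 24 h at 30 degrees; viability read by BacTiter-Glo luminescence after 5 min.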
NS1 function inh – inhibitors of influenza NS1 protein function; Potency, µM (top dose mostly 46.1 µM); hit rate 0.4% among 270,000; calls by dose curve; further: actives are rising curves; nearly all actives have a fitted effect of over 50% in size
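Compounds were scored for reversing the slow growth caused by influenza A NS1 in S. cerevisiae, measured by optical density at 600 nm. Assay medium contained 2% galactose at pH 6.0; NS1-free yeast of the same strain were the positive control.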
Sm TGR inh – inhibitors of Schistosoma mansoni thioredoxin glutathione reductase; Q962Y6; purified TGR, DTNB reduction, TNB absorbance 405 nm; Potency, µM (series often up to 114 µM), actives largely listed as inhibitors; hit rate 3% among 360,000; AID 485364; further: nearly all actives have a fitted effect of over 60% in size
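Kinetic colorimetric format: TGR-catalysed, NADPH-driven DTNB reduction monitored via TNB absorbance. Enzyme dispensed at 20 nM; compound exposure 15 min at room temperature before reaction start.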
LmPK inhibitor – blocks Leishmania mexicana pyruvate kinase activity. Q27686. purified LmPK, Kinase-Glo ATP luminescence, 1 h. Potency, µM (doses to about 57.5 µM), actives largely listed as inhibitors. hit rate 0.37% among 290,000
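Pyruvate kinase activity monitored as ATP production (luciferase luminescence). Conditions: 0.1 nM enzyme, 0.5 mM PEP, 0.1 mM ADP, 1 h, RT; normalized against uninhibited and no-enzyme wells.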
Tb PYK inh – blocks Trypanosoma brucei pyruvate kinase; Q57TT1; TbPYK enzyme, Kinase-Glo Plus ATP luminescence, 45 min; Potency, µM (titrated, usually from 76.8 µM), actives largely listed as inhibitors; hit rate 0.12% among 410,000; AID 624173; further: nearly all actives have a fitted effect of over 50% in size
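Luminescent Kinase-Glo Plus end-point after 45 min room-temperature reaction of T. brucei pyruvate kinase started with 130 uM ADP (final). Buffer TEA 50 mM pH 7.2 with KCl, MgCl2, BSA, Tween-20; titration-based qHTS with fitted concentration-effect curves.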
Of the large screens only hits and unclear results are named; the others gave an inactive call. An excerpt weighted towards active compounds, which were near 3.5% of everything screened. Unless noted, the call rests on the fitted dose curve; in most records, active means well fitted curve in the direction sought with a large enough effect; inconclusive means small, poorly fitted or top-dose-only effect, or another doubt; inactive means no such curve, though single readings can be large; an effect the other way counts as inactive or inconclusive.

CC1(OC(=O)CCc2ccccc2)C(=O)C=C2C=C3CCCN3C=C2C1=O (stereo not given)	FBPA Giardia inh inconclusive, Sm TGR inh 35µM
CC(=O)N1CCC2(CC1)CC(=O)c1cc(OCC(=O)NCc3ccco3)ccc1O2	Sm TGR inh 25.1µM
O/N=C/c1cc(Br)ccc1OCc1cccc(F)c1	RE007 growth inh inconclusive
O=C(Oc1ccc(Cl)c2cccnc12)c1cccnc1	RE007 growth inh inconclusive, Sm TGR inh 39.8µM
O=C(c1ccc(CS(=O)(=O)c2ccc(Br)cc2)o1)N1CCN(c2ncccn2)CC1	Sm TGR inh 50µM
Cc1ccc(S(=O)(=O)c2nc(-c3ccccc3)oc2N2CCCC2)cc1	Sm TGR inh 2µM (no result: FBPA Giardia inh, NS1 function inh, LmPK inhibitor)
CCOC(=O)N1CCN(C(=O)c2ccc(CS(=O)c3ccccc3)o2)CC1 (stereo not given)	none (no result: FBPA Giardia inh)
Cc1ccc(S(=O)(=O)c2nc(-c3cccc(C)c3)oc2N2CCCCC2)cc1	Sm TGR inh 20µM (no result: FBPA Giardia inh, RE007 growth inh, NS1 function inh, LmPK inhibitor)
O=C1N(Cc2cccc(Cl)c2)C[C@@H]2C[C@@H](c3ccco3)N3CCC[C@@]123	Sm TGR inh 40µM
Cc1nnsc1S(=O)c1ccc(Cl)cc1 (stereo not given)	none
CCOC(=O)c1cc(C)n(CC2CCC(C(=O)Nc3ccc(C(C)=O)cc3)CC2)c1C (stereo not given)	none (no result: FBPA Giardia inh, RE007 growth inh, NS1 function inh, LmPK inhibitor)
COc1ccc(-c2nnc(SCC(=O)Nc3cccc(C(F)(F)F)c3)s2)cc1	none (no result: FBPA Giardia inh, RE007 growth inh, NS1 function inh, LmPK inhibitor)
O=C1C=CC(=O)N1	RE007 growth inh inconclusive, Sm TGR inh 0.891µM (no result: FBPA Giardia inh, NS1 function inh, LmPK inhibitor)
COc1ccc(/[N+]([O-])=C/c2ccoc2)cc1	Sm TGR inh 5µM (no result: FBPA Giardia inh, NS1 function inh, LmPK inhibitor)
COc1ccc(C(=O)Nc2sc3c(c2C(=O)NCc2ccco2)CCCC3)cc1OC	none
COc1ccc(Br)cc1C1Nc2cccc3cccc(c23)N1	Sm TGR inh inconclusive
O=S(=O)(c1ccc(Br)cc1Cl)N1CCN(CCO)CC1	none (no result: NS1 function inh)
COc1cc(NC(=O)CCc2c(C)nc3nc(-c4cc(OC)cc(OC)c4)nn3c2C)cc(OC)c1	none (no result: FBPA Giardia inh, RE007 growth inh, NS1 function inh, LmPK inhibitor)
COc1ccc(S(=O)(=O)Nc2cccc(-c3ccc(N4CCCCC4)nn3)c2)cc1F	none (no result: FBPA Giardia inh, RE007 growth inh, NS1 function inh, LmPK inhibitor)
CCOc1ccc(/C=C/c2nc(C#N)c(N3CCC(C)CC3)o2)cc1	none (no result: FBPA Giardia inh, RE007 growth inh, NS1 function inh, LmPK inhibitor)
COc1ccc(-c2cc(=O)c3cc(OC)ccc3[nH]2)cc1	LmPK inhibitor inconclusive
Cc1ccccc1NC(=S)Nc1ccc(Br)cc1	none
N#Cc1c2n(c3c(=S)nc[nH]c13)CCCCC2	FBPA Giardia inh inconclusive, LmPK inhibitor 22.4µM, Tb PYK inh inconclusive
[NH-]CCC([O-])=NC(Cc1cnc[nH]1)C(=O)[O-].[Zn+2] (stereo not given)	none (no result: FBPA Giardia inh, RE007 growth inh, NS1 function inh, Sm TGR inh, LmPK inhibitor)
Cc1cccc(C2Nc3cccc4cccc(c34)N2)c1	FBPA Giardia inh inconclusive, Sm TGR inh 20µM
Clc1ccc(CSc2ccc(-c3ccccn3)nn2)cc1	none (no result: NS1 function inh)
CCc1cccc(NC(=O)CCN2C(=O)c3ccccc3Sc3ncccc32)c1	Sm TGR inh 45µM (no result: FBPA Giardia inh, RE007 growth inh, NS1 function inh, LmPK inhibitor)
COc1ccccc1-c1cc(NC(=O)COc2ccccc2Cl)n(-c2ccccc2)n1	none (no result: FBPA Giardia inh, RE007 growth inh, NS1 function inh, LmPK inhibitor)
Cc1ccc(N2C(=O)NC(=O)/C(=C/c3ccc(OC(=O)c4cccs4)cc3)C2=O)cc1	Sm TGR inh 35.5µM
C#CCOc1c(/C=C\c2nc(O)c([N+](=O)[O-])c(=O)[nH]2)cc(Br)cc1OC	Sm TGR inh 35µM
COc1ccccc1C(=O)Nc1ccc2oc(-c3cccc4c(Br)cccc34)nc2c1	none (no result: FBPA Giardia inh, RE007 growth inh, NS1 function inh, LmPK inhibitor)
O=C1N=C(c2ccccc2)S/C1=C\c1cccs1	Sm TGR inh 4µM, Tb PYK inh 7.9µM
CCN(CC)c1ccc(N=Nc2nn(C)c(C)c2[N+](=O)[O-])cc1	none
Cc1cccc(S(=O)Cc2ccc(C(=O)N3CCOCC3)o2)c1 (stereo not given)	Sm TGR inh 45µM (no result: FBPA Giardia inh)
CS(=O)(=O)c1ccc(Cl)c(NC(=O)CCl)c1	Sm TGR inh 6.31µM (no result: NS1 function inh)
CC(=O)C1=C(C)NC(SCC(=O)c2ccccc2)=C(C#N)C1CC(C)C (stereo not given)	NS1 function inh inconclusive, Tb PYK inh 32µM
CCC(C(=O)O)n1ccc2cc(S(=O)(=O)N3CCCCC3)ccc21 (stereo not given)	none (no result: FBPA Giardia inh, RE007 growth inh, NS1 function inh, LmPK inhibitor)
Cc1ccc2cc(C=C(C#N)C#N)c(N3CCCCC3)nc2c1	Sm TGR inh 3.16µM
COc1cc(NC(=O)c2c(C)oc3ncnc(N4CCCCC4)c23)cc(OC)c1	none (no result: FBPA Giardia inh, RE007 growth inh, NS1 function inh, LmPK inhibitor)
